Entries with a potency or affinity are not part of this list.
What was measured:
Klebsiella pneumoniae = settings: Concentration 20 uM; ASSAY_TEST Inhibition of Bacterial Growth; detection method Absorption (OD600); MEDIA CAMHB; plate type 384well; NBS; CORNING #3640; time 18 hr
Candida albicans = settings: 20 µM
Cryptococcus neoformans = settings: Concentration 20 uM; ASSAY_TEST Inhibition of Fungal Growth; detection method Resazurin; Absorption (OD600-OD570); plate type 384well; NBS; CORNING #3640

Q: How did the Inhibition (Klebsiella pneumoniae) turn out when `Nc1ncnc2[nH]nc(Cc3cccc4ccccc34)c12` was run?
A: Its Inhibition is 12.26%.

Q: What about the Inhibition (Candida albicans) of the same compound?
A: Its Inhibition is 3.76%.

Q: What about the Inhibition (Cryptococcus neoformans) of the same compound?
A: The Inhibition was -8.72%.

Q: For `COC(=O)c1c(NC(=O)c2c(F)c(F)c(F)c(F)c2F)sc2c1CCCCC2`, which Inhibition (Klebsiella pneumoniae) is on record?
A: Its Inhibition is 11.31%.

Q: What about the Inhibition (Candida albicans) of the same compound?
A: Its Inhibition is 6.8%.

Q: And the Inhibition (Cryptococcus neoformans)?
A: Its Inhibition is -13.49%.

Q: Which Inhibition (Klebsiella pneumoniae) does the source give for `O=C(Nc1ccnc(-c2cccnc2)n1)c1cc(C(F)(F)F)cc(C(F)(F)F)c1` here?
A: The Inhibition was 14.57%.

Q: What about the Inhibition (Candida albicans) of the same compound?
A: The Inhibition was 1.91%.

Q: And the Inhibition (Cryptococcus neoformans)?
A: Its Inhibition is -5.46%.

Q: For `O=C1Nc2ccc(Br)cc2C12NCCc1c2[nH]c2ccccc12` (stereo unspecified), which Inhibition (Klebsiella pneumoniae) is on record?
A: The Inhibition was 4.49%.

Q: What about the Inhibition (Candida albicans) of the same compound?
A: Its Inhibition is 2.19%.

Q: What about the Inhibition (Cryptococcus neoformans) of the same compound?
A: The Inhibition was -1.68%.

Q: For `CCCCOC(=O)Nc1cc2nc(C3CCCCC3)[nH]c2cc1N1CCCC1`, which Inhibition (Klebsiella pneumoniae) is on record?
A: The Inhibition was 3.91%.

Q: What about the Inhibition (Candida albicans) of the same compound?
A: Its Inhibition is 3.13%.

Q: What about the Inhibition (Cryptococcus neoformans) of the same compound?
A: The Inhibition was -8.19%.

Q: `O=C(NCCc1ccccc1)c1cc(-c2cccnc2)cnc1NCC1CC1` was tested. Which Inhibition (Klebsiella pneumoniae) did it give?
A: Its Inhibition is -2.11%.

Q: And the Inhibition (Candida albicans)?
A: Its Inhibition is 6.13%.

Q: And the Inhibition (Cryptococcus neoformans)?
A: Its Inhibition is -7.61%.

Q: What does the source list for `CCc1ccccc1-n1c(C)cn2c3c(=O)n(C(C(=O)OC)C(C)C)c(=O)n(C)c3nc12` (stereo unspecified)?
A: Inhibition (Klebsiella pneumoniae): 8.42%; Inhibition (Candida albicans): 0.33%; Inhibition (Cryptococcus neoformans): -8.91%

Q: What does the source list for `N=C(N)c1ccc(-c2cc(-c3ccccc3)on2)cc1`?
A: Inhibition (Klebsiella pneumoniae): 18.39%; Inhibition (Candida albicans): 3.34%; Inhibition (Cryptococcus neoformans): -9.38%

Q: How did the Inhibition (Klebsiella pneumoniae) turn out when `COc1cccc(-c2cc3c(Nc4cccnc4)nccc3[nH]2)c1` was run?
A: The Inhibition was 4.5%.

Q: And the Inhibition (Candida albicans)?
A: Its Inhibition is 3.5%.

Q: What about the Inhibition (Cryptococcus neoformans) of the same compound?
A: Its Inhibition is -6.63%.

Q: What does the source list for `Cc1noc(C)c1C(=O)N1CCCC(c2[nH]c3c(C)cccc3c2-c2ccncc2)C1` (stereo unspecified)?
A: Inhibition (Klebsiella pneumoniae): 18.77%; Inhibition (Candida albicans): 4.29%; Inhibition (Cryptococcus neoformans): -7.96%

Q: For `Cc1ccccc1C(=O)N1N=C(Nc2ccccc2)SC1(C)C`, which Inhibition (Klebsiella pneumoniae) is on record?
A: The Inhibition was 6.87%.

Q: What about the Inhibition (Candida albicans) of the same compound?
A: Its Inhibition is 4%.

Q: And the Inhibition (Cryptococcus neoformans)?
A: The Inhibition was -7.29%.

Q: What does the source list for `c1cc(C2=NCCN2)cc(-c2cc(-c3ccc(C4=NCCN4)cc3)no2)c1`?
A: Inhibition (Klebsiella pneumoniae): 11.59%; Inhibition (Candida albicans): 2.32%; Inhibition (Cryptococcus neoformans): -10.15%

From ChEMBL document CHEMBL4513149, “CO-ADD screening of MMV (CH) - MMV compounds” (2021)
